# Results reported in PubChem BioAssay AID1851 (National Center for Advancing Translational Sciences (NCATS), 2009).
# Among all 16,000 compounds or so, about 5,700 (36%) were called active. Roughly 24% stayed inconclusive and do not appear here. The list shows a part of the results. Values without a mark were called inactive. The call rests on the fitted dose curve; in most records, active means well fitted curve in the direction sought with a large enough effect; inconclusive means small, poorly fitted or top-dose-only effect, or effect the other way; inactive means no such curve, though single readings can be large or run the other way.
# Molecular target: Cytochrome P450 1A2 (Homo sapiens) (UniProt P05177)
# Experiment: Cytochrome panel assay with activity outcomes
# Conditions: recombinant CYP, pro-luciferin dealkylation, luminescence, p450-cyp1a2; series mostly up to 57.1 µM; activity, negative = inhibition: at the top concentration
# On the % scale 0 is the no-effect control and ±100 the full control effect.
# Chain of Cytochrome P450 1A2 (Homo sapiens) (P05177 whole entry, looked up): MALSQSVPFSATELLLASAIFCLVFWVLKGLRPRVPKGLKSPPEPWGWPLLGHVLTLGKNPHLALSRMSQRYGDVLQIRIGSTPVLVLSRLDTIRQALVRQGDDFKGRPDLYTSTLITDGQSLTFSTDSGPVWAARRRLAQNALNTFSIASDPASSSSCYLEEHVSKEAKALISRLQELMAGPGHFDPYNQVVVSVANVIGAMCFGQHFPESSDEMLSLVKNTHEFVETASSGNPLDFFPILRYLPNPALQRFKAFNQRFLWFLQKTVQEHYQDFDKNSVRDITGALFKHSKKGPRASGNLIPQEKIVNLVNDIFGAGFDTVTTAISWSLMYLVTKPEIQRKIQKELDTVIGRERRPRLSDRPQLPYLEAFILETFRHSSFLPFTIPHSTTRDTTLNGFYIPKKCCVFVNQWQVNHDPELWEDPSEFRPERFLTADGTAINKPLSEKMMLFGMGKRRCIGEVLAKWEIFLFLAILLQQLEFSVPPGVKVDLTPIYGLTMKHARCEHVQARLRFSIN
SMILES,AC50,"activity, negative = inhibition"
COC(=O)c1cc(=O)n(C2CC2)c(=NC2CC2)s1,2000 nM (active),
Cc1noc(C)c1C(=O)N1CCC2(CCCN(c3ccccc3)C2)CC1,,4.79%
COc1ccc2[nH]cc(CCNc3nc(-c4ccoc4)nc4ccccc34)c2c1,398 nM (active),
COC(=O)c1cc(C#N)c(Oc2ccc(OC)cc2)nc1C,4470 nM (active),
COCCNc1nc(-c2ccc(N(C)C)cc2)nc2ccccc12,631 nM (active),
COc1ccc(NC(=O)N2CCC3(CC2)CCN(C(=O)c2cccc(F)c2)CC3)cc1,,-14.4%
Cc1ccc(-c2nc3c(=O)n(C)c4ccccc4c3o2)cc1,398 nM (active),
Nn1nnc2ccccc21,12600 nM (active),
CC(C)C(NC(=O)C12CC3CC(CC(C3)C1)C2)C(=O)NC1=NCCS1 (stereo not given),,-16.5%
CCCCOC(OCCCC)[C@H](O)CSc1ccc2ccccc2c1,,-1.2% [at 11.4 µM]
O=C1C(CCS(=O)c2ccccc2)C(=O)N(c2ccccc2)N1c1ccccc1 (stereo not given),,-14.7% [at 25.6 µM]
O=C(NCCCc1ccccc1)c1cccs1,11200 nM (active),
S=c1[nH]c2cc(Cl)ccc2s1,2000 nM (active),
CC(=O)Nc1sc2c(c1C(N)=O)CCCC2,3160 nM (active),
CC1CCN(CCc2nc3cc(NC(=O)NC4CCCCC4)ccc3n2C)CC1,,3.24%
C=C/C(C)=C/[C@]1(C)SC(=O)C(C)=C1O,,2.06%
CCCC(=O)Nc1cc(-c2cn3cccnc3n2)ccc1OC,100 nM (active),
C[C@@H]1O[C@@H](O)[C@@H](O)[C@H](O)[C@H]1O,,-2.48% [at 11.4 µM]
O=C(OCn1ncc(Cl)c(Cl)c1=O)c1cccc(C(F)(F)F)c1,2000 nM (active),
COc1ccc(C[C@@H]2C(=O)N[C@H](C)C(=O)N(C)[C@@H]3Cc4ccc(cc4)Oc4cc(ccc4O)C[C@H](C(=O)N[C@@H](C)C(=O)N[C@H](C)C(=O)N2C)N(C)C3=O)cc1,,-16.4% [at 11.4 µM]
CC(=O)Nc1ccccc1C(=O)C(=O)O,,-3.38%
CC(C)[C@H](N)c1nnc(SCc2ccc(Cl)cc2)o1,794 nM (active),
CC(C)CCNC(=S)NC1CCCC1,14100 nM (active),
C/C(=N/NS(=O)(=O)c1ccc(C)cc1)c1cccc(NC(=O)c2cccc(Cl)c2)c1,14100 nM (active),

SMILES,AC50,"activity, negative = inhibition"
Cc1c2cccc(Sc3ccccc3)c2c2c3c(cccc13)[S+](c1ccccc1)C2 (stereo not given),,-17.3% [at 2.29 µM]
Cc1ccc(OCC(=O)Nc2ccc(S(=O)(=O)Nc3onc(C)c3C)cc2)cc1,,-21.9%
COc1cc(C(=O)NCCC(C)C)c([N+](=O)[O-])cc1OC,,-14%
COc1ccccc1CCn1c(=O)c(-c2cccc(Cl)c2)nc2cncnc21,316 nM (active),
Cc1cccc(C)c1NC(=O)CCN1C(=O)C2C3CCC(C3)C2C1=O (stereo not given),,1.26%
COCC(=O)Nc1ccc(-c2cn3cccnc3n2)cc1,7080 nM (active),
c1ccc(-c2cccc(N3CCC4(CCNCC4)CC3)c2)cc1,15800 nM (active),
COc1ccc(C[C@@](C)(N)C(=O)O)cc1OC,,-5.47% [at 25.6 µM]
O=C(Oc1ccccc1)N1CCC2(CC1)CCN(c1ccncc1)CC2,,-10.5%
O=c1c2ccccc2ncn1CCCSc1ccccc1,7080 nM (active),
CC1(C)SC(=S)N(Cc2ccc3c(c2)OCO3)C1N(O)C(=O)NC1CCCCC1 (stereo not given),,-27.1%
CCOC(OCC)P(=O)(O)CCCNCc1ccc(Cl)c(Cl)c1,,-38%
S=c1nc(-c2ccccc2)oc2c1CCCC2,562 nM (active),
CC1CN(C2CCN(C(=O)c3cccc(Cl)c3)CC2)CC(C)O1 (stereo not given),,-4.5%
C[C@H]1CN(S(=O)(=O)c2cccc3cnccc23)CCN1,,-7.08%
Cc1ccc(-c2cc(C(F)F)n3ncc(C(=O)Nc4c(C)nn(Cc5c(Cl)cccc5Cl)c4C)c3n2)cc1,,-19.7%
O=c1c(CCc2ccccc2)nc2cnc(Oc3ccccc3)nc2n1C1CC1,7940 nM (active),
N#Cc1ccc(-c2ccccc2)nc1SCC(=O)c1cccc(Cl)c1,2000 nM (active),
COC(=O)c1[nH]c2cccc(OC)c2c1NC(=O)CN(C)CC1OCCO1,14100 nM (active),
CCCOc1ccc(C(=O)NNC(=S)NC(=O)CC)cc1,,-5.86%
Nc1ccc(-c2nc3c(Cl)c(N)ccc3[nH]2)cc1,794 nM (active),
C[C@@H]1NCC[C@H](CC(=O)O)[C@H]1CC(=O)O,,-6.87% [at 11.4 µM]
CCOC(=O)C1(S(=O)(=O)c2ccccc2)CCN(Cc2ccccc2)CC1,,-10.4%
CN1CCCC2(CCN(C(=O)c3cccn3C)CC2)C1,,-19.9%

SMILES,AC50,"activity, negative = inhibition"
CCN(C(=O)CSc1nc2cc(C(=O)OC)ccc2c(=O)n1Cc1ccco1)c1cccc(C)c1,2510 nM (active),
O=C(O)CCCSc1nc2ccccc2s1,,-16.9% [at 11.4 µM]
CCc1ccc(-c2csc(NC(=O)C3CCCO3)c2C(=O)OC(C)C)cc1 (stereo not given),7080 nM (active),
Cc1cccc(C)c1NC(=O)C(c1ccc(Cl)cc1Cl)N1CCCCC1 (stereo not given),,-22.8%
Cc1cccc(C)c1NC(=O)COc1cccc(/C=N/NC(=O)C(=O)NCc2ccccc2)c1,,-14.1%
Cc1ccc(C(=O)NNC(=O)CSc2nnc(-c3ccncc3)n2-c2ccc(C)cc2)cc1,,-28.8%
CCOC(=O)N/N=C/c1ccc(F)cc1,11200 nM (active),
CCN(CC)CCC(=O)Nc1ccc2c(c1)N(C(=O)CN(CC)CC)c1ccccc1CC2,,-2.39%
O=C(N/N=C/c1ccc(Sc2nc3ccccc3s2)c([N+](=O)[O-])c1)c1ccccn1,,-13.5%
Cn1cc(-c2nnc(-c3ccccc3)o2)c2ccccc21,2000 nM (active),
c1ccc(-c2ccc3c(c2)c2c4n3CCN=C4CCC2)cc1,2820 nM (active),
NC(=O)c1nnn(Cc2cc(Cl)c(C(=O)c3ccc(Cl)cc3)c(Cl)c2)c1N,,-2.19% [at 2.29 µM]
COc1cc(C2C(=O)N(C3CCCC3)CC(=O)N2Cc2ccco2)ccc1OC(C)C (stereo not given),,-9.22%
Nc1c(-c2ccccc2)cnn1-c1cccc([N+](=O)[O-])c1,3550 nM (active),
COc1cc(/C=C\C(=O)N2CCC=CC2=O)cc(OC)c1OC,200 nM (active),
Cc1cc2ncn(/N=C/c3ccc([N+](=O)[O-])o3)c2cc1C,10000 nM (active),
C=CCn1c(=O)c2c(nc(-c3ccc(S(=O)(=O)O)cc3)n2C)n(C)c1=O,inactive,
c1ccc(-c2nc(NCc3cccnc3)c3ccccc3n2)cc1,1120 nM (active),
CCOc1ccccc1NC(=O)CCC(=O)O,,0.745%
Cc1ccc(C)c(NC(=O)C2CC3c4ccccc4C2c2ccccc23)c1 (stereo not given),,-5.49%
Cc1noc(C)c1-c1ccc2ncnc(N3CCOCC3)c2c1,12600 nM (active),
COc1ccccc1-c1ccc2ncnc(NCCNC(C)=O)c2c1,5010 nM (active),
CCN1C(=O)[C@H]2[C@@H]3[C@H](O)C=CC(=O)[C@H]3CC[C@H]2C1=O,,-16.7% [at 11.4 µM]
CCCn1nc2cc(C(=O)NCCc3ccc(C)cc3)ccc2c1OCC,,-23.8%

SMILES,AC50,"activity, negative = inhibition"
CC(C)NC(=O)N1CCC2(CC1)CCN(C(=O)c1csnn1)CC2,,8.76%
O=S(=O)(Nc1ccc2oc(-c3ccccc3)nc2c1)c1ccccc1,5010 nM (active),
COC(=O)c1ccc(NC(=O)c2cc3sccc3n2C)cc1,8910 nM (active),
O=C(CC(=O)NN=C1CCCC1)NCCc1ccccc1,,-25.7%
Cc1cnc(CNc2ncncc2-c2ccc3c(c2)OCO3)cn1,2000 nM (active),
O=C(O)C[C@H](Cc1ccccc1Cl)C(=O)O,,-17.6% [at 11.4 µM]
CCOC(=O)CNc1c(-c2ccccc2)nc2ccc(Cl)cn12,1580 nM (active),
Cc1ccc(C)c(NC(=O)Cn2c([N+](=O)[O-])cnc2C)c1,,-3.91%
CC12c3ccccc3C(c3ccccc31)C1C(=O)N(Cc3cccnc3)C(=O)C12 (stereo not given),,-21.4%
N#CCSc1nc(N)c(C#N)c(C2CCCCC2)c1C#N,10000 nM (active),
Cc1ccc(CS(=O)(=O)Cc2ccc(C(=O)NCC3CCCO3)o2)cc1 (stereo not given),,-7.21%
O=C(Cc1csc(Nc2nc(=S)[nH]c3ccccc23)n1)NCc1cccc(Cl)c1,4470 nM (active),
CCOC(=O)N/N=C1/C[C@@H](O)[C@@H](O)[C@@H]2[C@@H]3C(=O)N(Cc4ccccc4)C(=O)[C@H]3CC[C@@H]12,,-3.55% [at 11.4 µM]
NS(=O)(=O)c1ccc(NS(=O)(=O)c2ccc(NC(=O)c3ccc(-c4ccccc4)cc3)cc2)cc1,,-15.2%
C=CCN1C(=CCO)[C@H]2C[C@H]3[C@@H]1CC[C@@]31c3ccccc3N3C=C4[C@@H]5N(/C=C/2[C@H]31)c1ccccc1[C@]51CC[C@H]2[C@H]1C[C@@H]4/C(=C/CO)N2CC=C,,-3.83% [at 25.6 µM]
CCOC(=O)c1ccc(S(=O)(=O)Nc2ccc3cn[nH]c3c2)cc1,5010 nM (active),
CCOC(=O)C(=Cc1ccc(-c2ccsc2C(=O)OC)o1)C(=O)OCC,14100 nM (active),
Cc1ccc(CSc2nnc3c(n2)OC2(Nc4ccccc4-3)C(=O)Nc3ccc(F)cc32)cc1 (stereo not given),14100 nM (active),
CCCCSc1nnc(-c2cc3c(C(F)(F)F)nn(C)c3s2)n1C,14100 nM (active),
Cc1ccc(C)c(NC(=O)C2C3CCCC2C3c2ccccc2)c1 (stereo not given),,-4.69%
Nc1cc(C(=O)O)[nH]c(=O)n1,,-6.95% [at 11.4 µM]
CC1CCCC(C)N1C(=O)C1CC(c2ccc(F)cc2)=NO1 (stereo not given),,-45.5%
CCOc1ccc2[nH]c(=O)c(CN(CCc3ccccc3)C(=O)N3CCCC3)cc2c1,14100 nM (active),
